# Results filed as inconclusive are left out. Some compounds were tested as several samples or in several runs, with calls that do not always agree. Calls of active or inactive are those of the source. How the source made its calls, unless noted: active means hit-call score of the fitted dose curve at least 0.9, where 1 is the maximum; inactive means score below 0.9.
# Assays:
# [1] = biological target: Oxysterols receptor LXR-beta (Homo sapiens) (UniProt P55055); assay: ATG_LXRb_TRANS: Attagene TRANS-FACTORIAL HepG2 Assay for human Liver X Receptor beta (LXRb) (AID 2282981; active means hit-call score of the fitted dose curve at least 0.9, where 1 is the maximum); conditions: HepG2 Attagene TRANS GAL4-LXRb reporter, mRNA
# Summary of the method: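 After 24 h chemical treatment of transfected HepG2 cells carrying exogenous NR-Gal4 chimeras, reporter mRNA was quantified by fluorescent RT-PCR and capillary electrophoresis; activity taken as increase over DMSO controls.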
# [2] = biological target: Hepatocyte nuclear factor 4-alpha (Homo sapiens) (UniProt P41235); assay: ATG_HNF4a_TRANS: Attagene TRANS-FACTORIAL HepG2 Assay for human Hepatocyte Nuclear Factor 4 alpha (HNF4a) (AID 2282982; active means hit-call score of the fitted dose curve at least 0.9, where 1 is the maximum); conditions: HepG2 HNF4a transactivation reporter, mRNA readout
# Summary of the method: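 Activity of an exogenous HNF4a–Gal4 fusion scored as induced GAL4-UAS reporter transcripts after 24 h chemical exposure of transfected human HepG2 cells. Read-out via RT-PCR with 6-FAM labelling and capillary electrophoresis; rise over DMSO baseline.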
# [3] = ATG_M_32_TRANS: Attagene TRANS-FACTORIAL HepG2 Assay for M32 Transcription Factor (Internal Marker) (AID 2282984; active means hit-call score of the fitted dose curve at least 0.9, where 1 is the maximum); conditions: HepG2 Attagene TRANS M32 internal marker reporter
# Summary of the method: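 Internal background reporter in transfected HepG2: after 24 h chemical exposure, RNA reverse-transcribed, reporter cDNA amplified, fluorescently labelled and HpaI-cut, then sized by capillary electrophoresis. Gain of signal fitted against DMSO control.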
# [4] = biological target: Transcriptional activator Myb (Homo sapiens) (UniProt P10242); assay: ATG_Myb_CIS: Attagene CIS-FACTORIAL HepG2 Assay for human Myeloblastosis (Myb) Proto-Oncogene Transcription Factor (AID 2282986); conditions: HepG2 Attagene CIS-FACTORIAL Myb reporter transcription; actives raise or lower the signal
# Summary of the method: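 Reporter transcript levels, quantified by fluorescent RT-PCR and capillary electrophoresis, serve as the read-out. Transfected HepG2 cells carrying cis-promoter reporter units are dosed for 24 hours, and curves are fitted bidirectionally against DMSO controls.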
# [5] = biological target: Nuclear respiratory factor 1 (Homo sapiens) (UniProt Q16656); assay: ATG_NRF1_CIS: Attagene CIS-FACTORIAL HepG2 Assay for human Nuclear Respiratory Factor 1 (NRF1) Orphan Gene (AID 2282987); conditions: HepG2 NRF1 cis-element reporter, Attagene multiplex; actives raise or lower the signal
# Summary of the method: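 Multiplexed cis-reporter assay, HepG2 cells, 24 h treatment. Total RNA → oligo(dT) RT → PCR with reporter-specific primers → 6-FAM primer extension → HpaI cut → CE. Bidirectional fit vs DMSO.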
# [6] = ATG_NFI_CIS: Attagene CIS-FACTORIAL HepG2 Assay for human Nuclear Factor I (NFI) (AID 2282989); conditions: HepG2 cis-regulatory reporter, NFI response element transcription; actives raise or lower the signal
# Summary of the method: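 Transient MRTU transfection of HepG2 → 24 h chemical dosing → total RNA, oligo(dT) RT → PCR, 6-FAM primer extension, HpaI cut → capillary electrophoresis. Endpoint fitted bidirectionally relative to DMSO.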
# [7] = biological target: Myc proto-oncogene protein (Homo sapiens) (UniProt P01106); assay: ATG_Myc_CIS: Attagene CIS-FACTORIAL HepG2 Assay for human Myelocytomatosis (Myc) Proto-Oncogene Transcription Factor (AID 2282990); conditions: HepG2, Attagene cis-reporter transcription factor activity; actives raise or lower the signal
# Summary of the method: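 Cells of the HepG2 human liver line bear multiple cis-driven reporter transcription units. Reporter mRNA after 24 h exposure is reverse-transcribed, amplified, labelled and resolved by capillary electrophoresis, with gain- or loss-of-signal fitting relative to DMSO.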
# [8] = ATG_NF_kB_CIS: Attagene CIS-FACTORIAL HepG2 Assay for human Nuclear Factor Kappa B (NF-kB) (AID 2282991); conditions: HepG2 Attagene cis-factorial NF-kB reporter mRNA; actives raise or lower the signal
# Summary of the method: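 Transient MRTU transfection of human HepG2 liver cells → 24 h chemical exposure → total RNA, oligo(dT) RT → PCR, 6-FAM primer extension, HpaI digest 2 h 37 C → CE fragment analysis. Bidirectional fitting, DMSO negative control.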
# [9] = ATG_NRF2_ARE_CIS: Attagene CIS-FACTORIAL HepG2 Assay for human Nuclear Factor Erythroid 2 Related Factor 2 (NFR2) response to Antioxidant Response Elements (ARE) (AID 2282992); conditions: HepG2 Attagene ARE/NRF2 reporter, transcription factor activity; actives raise or lower the signal
# Summary of the method: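 Endogenous transcription factor activity read out as reporter transcript levels (RT-PCR plus capillary electrophoresis, fluorescence) in transiently transfected HepG2 cells. Measured at 24 h after dosing; gain or loss of signal fitted versus DMSO.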
# [10] = ATG_Oct_MLP_CIS: Attagene CIS-FACTORIAL HepG2 Assay for human Octamer-Binding Transcription Factor (Oct) (AID 2282993); conditions: HepG2 Attagene cis-factorial Oct reporter, mRNA; actives raise or lower the signal
# Summary of the method: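 Transient MRTU transfection of HepG2 → 24 h compound treatment → RNA isolation, reverse transcription, PCR → 6-FAM primer extension, HpaI digest → capillary electrophoresis. Activity fitted both directions against DMSO.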
# [11] = biological target: Cellular tumor antigen p53 (Homo sapiens) (UniProt P04637); assay: ATG_p53_CIS: Attagene CIS-FACTORIAL HepG2 Assay for human p53 Transcription Factor (AID 2282994); conditions: HepG2 p53 cis-element reporter, Attagene mRNA; actives raise or lower the signal
# Summary of the method: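 Endogenous p53 activity read in transiently transfected HepG2 from a cis-element-driven reporter transcript after 24 h exposure. RNA reverse-transcribed, PCR-amplified, fluorescently labelled and sized by capillary electrophoresis; gain or loss fitted against DMSO baseline.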
# [12] = BSK_3C_uPAR: BioMAP Diversity Plus: 3C Assay for Urokinase-type plasminogen activator receptor (uPAR) Biomarker Activity (AID 2282998); conditions: BioMAP 3C HUVEC, uPAR biomarker ELISA; actives raise or lower the signal
# Summary of the method: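 ELISA readout of uPAR on human vascular endothelium (umbilical vein primary cells), taken 24 h after chemical dosing. Increases and decreases are both fitted relative to DMSO vehicle.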
# [13] = BSK_3C_VCAM1: BioMAP Diversity Plus: 3C Assay for Vascular cell adhesion molecule 1 (VCAM1) Biomarker Activity (AID 2282999); conditions: BioMAP 3C HUVEC, VCAM1 ELISA, cytokine-stimulated; actives raise or lower the signal
# Summary of the method: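 Activity fitted in both directions relative to DMSO, with ELISA measurement of the surface marker on primary HUVEC (3C) at 24 h post-treatment; parallel SRB staining (0.1% SRB, TCA-fixed, 560 nm) flagged overt cytotoxicity.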
# [14] = BSK_4H_Eotaxin3: BioMAP Diversity Plus: 4H Assay for Eotaxin 3 Biomarker Activity (AID 2283000); conditions: primary human endothelial cells (HUVEC); actives raise or lower the signal;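 on outcome: CCL26 protein level quantified by ELISA in parallel with SRB cytotoxicity check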
# Summary of the method: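 Human umbilical vein endothelial cells (BSK_4H system) dosed with test chemical; Eotaxin-3 (CCL26) measured by ELISA 24 h after dosing. Bidirectional curve fitting relative to DMSO negative control as baseline.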
# [15] = biological target: Oxysterols receptor LXR-alpha (Homo sapiens) (UniProt Q13133); assay: ATG_LXRa_TRANS: Attagene TRANS-FACTORIAL HepG2 Assay for human Liver X Receptor alpha (LXRa) (AID 2282980; active means hit-call score of the fitted dose curve at least 0.9, where 1 is the maximum); conditions: HepG2 Attagene TRANS reporter, LXRa transactivation
# Summary of the method: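 Chemical-induced reporter mRNA measured by RT-PCR with fluorescent labelling and capillary electrophoresis after 24 h dosing of transiently transfected HepG2 cells expressing exogenous NR-Gal4 chimeras; increases scored against DMSO baseline.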
# [16] = ATG_M_06_TRANS: Attagene TRANS-FACTORIAL HepG2 Assay for M06 Transcription Factor (Internal Marker) (AID 2282983; active means hit-call score of the fitted dose curve at least 0.9, where 1 is the maximum); conditions: HepG2 Attagene TRANS M06 internal marker reporter
# Summary of the method: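 Background-control reporter readout: after 24 h chemical exposure of transiently transfected HepG2 (GAL4-UAS reporter units), mRNA quantified by RT-PCR with fluorescent labeling and capillary electrophoresis. Gain-of-signal fitting against DMSO baseline.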
# [17] = BSK_3C_TissueFactor: BioMAP Diversity Plus: 3C Assay for Tissue Factor Biomarker Activity (AID 2282997); conditions: BioMAP 3C HUVEC, tissue factor biomarker readout; actives raise or lower the signal
# Summary of the method: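 Tissue factor on primary human umbilical vein endothelium was read by ELISA 24 h after dosing, gain or loss relative to DMSO. Cytotoxicity ran alongside via SRB (0.1%, TCA-fixed, 560 nm).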
# [18] = biological target: Glucocorticoid receptor (Homo sapiens) (UniProt P04150); assay: ATG_GR_TRANS: Attagene TRANS-FACTORIAL HepG2 Assay for human Glucocorticoid Receptor (GR) (AID 2282978; active means hit-call score of the fitted dose curve at least 0.9, where 1 is the maximum;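 further: activators score as hits since higher reporter transcript over DMSO is fitted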); conditions: HepG2 Attagene TRANS GR reporter, mRNA transcription
# Summary of the method: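 Fluorescent capillary-electrophoresis quantitation of reporter mRNA is the readout, taken 24 h after dosing human HepG2 cells carrying transiently transfected GAL4-UAS reporter units activated by chimeric NR-GAL4 fusions; activity scored as induction over DMSO.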
# [19] = biological target: Nuclear receptor subfamily 4 group A member 2 (Homo sapiens) (UniProt P43354); assay: ATG_NURR1_TRANS: Attagene TRANS-FACTORIAL HepG2 Assay for human Nuclear Receptor Related Protein 1 (NURR1) (AID 2282985; active means hit-call score of the fitted dose curve at least 0.9, where 1 is the maximum); conditions: HepG2 Attagene TRANS reporter, mRNA readout
# Summary of the method: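 Reporter transcript induction, measured by RT-PCR with fluorescent labelling, HpaI digestion and capillary electrophoresis, after 24 hr dosing of human HepG2 cells transiently expressing an exogenous NR-Gal4 fusion with GAL4-UAS-driven reporters; DMSO as baseline.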
# [20] = biological target: Bile acid receptor (Homo sapiens) (UniProt Q96RI1); assay: ATG_FXR_TRANS: Attagene TRANS-FACTORIAL HepG2 Assay for Farnesoid X Receptor (FXR) (AID 2282979; active means hit-call score of the fitted dose curve at least 0.9, where 1 is the maximum;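 further: hits raise reporter mRNA above DMSO so AC50 marks FXR activation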); conditions: HepG2 Attagene TRANS FXR-GAL4 reporter transcription
# Summary of the method: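 Reporter transcripts from transfected HepG2 cells were measured 24 h after dosing, using RT-PCR with capillary electrophoresis of 6-FAM-labelled fragments. The read-out reflects activity of exogenous FXR-Gal4 chimera on GAL4-UAS units, with induction relative to DMSO.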
# Glucocorticoid receptor (Homo sapiens), sequence (P04150 whole entry, looked up, the tested form may be a part): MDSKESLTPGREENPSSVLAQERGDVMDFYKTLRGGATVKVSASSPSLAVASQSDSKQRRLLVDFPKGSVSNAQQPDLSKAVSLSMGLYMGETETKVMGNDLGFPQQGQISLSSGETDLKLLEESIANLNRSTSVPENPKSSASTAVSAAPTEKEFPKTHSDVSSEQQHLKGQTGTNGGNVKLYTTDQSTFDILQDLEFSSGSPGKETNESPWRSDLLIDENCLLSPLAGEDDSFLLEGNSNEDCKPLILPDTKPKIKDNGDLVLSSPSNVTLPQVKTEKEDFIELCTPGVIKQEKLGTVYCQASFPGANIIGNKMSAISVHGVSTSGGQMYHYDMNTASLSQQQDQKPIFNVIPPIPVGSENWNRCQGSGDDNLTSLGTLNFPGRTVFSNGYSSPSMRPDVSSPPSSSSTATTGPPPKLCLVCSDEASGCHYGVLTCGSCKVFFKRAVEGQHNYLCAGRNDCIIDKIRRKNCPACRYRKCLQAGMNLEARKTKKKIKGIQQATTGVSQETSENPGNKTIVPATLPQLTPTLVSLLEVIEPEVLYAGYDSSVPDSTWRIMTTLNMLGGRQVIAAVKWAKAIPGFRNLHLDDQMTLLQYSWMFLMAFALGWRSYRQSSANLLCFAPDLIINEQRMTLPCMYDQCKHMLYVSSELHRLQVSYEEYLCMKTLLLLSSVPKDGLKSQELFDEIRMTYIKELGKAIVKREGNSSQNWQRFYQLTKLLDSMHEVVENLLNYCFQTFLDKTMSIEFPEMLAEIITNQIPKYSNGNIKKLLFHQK
# Nuclear receptor subfamily 4 group A member 2 (Homo sapiens), sequence (P43354 whole entry, looked up, the tested form may be a part): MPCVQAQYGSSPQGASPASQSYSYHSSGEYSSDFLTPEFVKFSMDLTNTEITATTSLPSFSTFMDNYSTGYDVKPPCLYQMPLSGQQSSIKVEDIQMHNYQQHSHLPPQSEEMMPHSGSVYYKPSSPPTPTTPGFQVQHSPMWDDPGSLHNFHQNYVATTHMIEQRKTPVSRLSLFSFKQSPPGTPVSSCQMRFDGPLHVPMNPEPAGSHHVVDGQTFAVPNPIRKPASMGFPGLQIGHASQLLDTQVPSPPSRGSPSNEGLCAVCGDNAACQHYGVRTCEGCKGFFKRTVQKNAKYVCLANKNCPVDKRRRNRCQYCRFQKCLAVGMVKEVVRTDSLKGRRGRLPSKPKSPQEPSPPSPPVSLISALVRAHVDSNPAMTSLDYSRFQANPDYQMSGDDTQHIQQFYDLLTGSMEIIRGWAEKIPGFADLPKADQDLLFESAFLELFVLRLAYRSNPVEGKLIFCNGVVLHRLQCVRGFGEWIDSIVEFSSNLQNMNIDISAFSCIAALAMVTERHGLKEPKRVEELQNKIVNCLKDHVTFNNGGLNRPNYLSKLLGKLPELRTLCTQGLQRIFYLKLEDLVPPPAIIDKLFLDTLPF
# Cellular tumor antigen p53 (Homo sapiens), sequence (P04637 whole entry, looked up): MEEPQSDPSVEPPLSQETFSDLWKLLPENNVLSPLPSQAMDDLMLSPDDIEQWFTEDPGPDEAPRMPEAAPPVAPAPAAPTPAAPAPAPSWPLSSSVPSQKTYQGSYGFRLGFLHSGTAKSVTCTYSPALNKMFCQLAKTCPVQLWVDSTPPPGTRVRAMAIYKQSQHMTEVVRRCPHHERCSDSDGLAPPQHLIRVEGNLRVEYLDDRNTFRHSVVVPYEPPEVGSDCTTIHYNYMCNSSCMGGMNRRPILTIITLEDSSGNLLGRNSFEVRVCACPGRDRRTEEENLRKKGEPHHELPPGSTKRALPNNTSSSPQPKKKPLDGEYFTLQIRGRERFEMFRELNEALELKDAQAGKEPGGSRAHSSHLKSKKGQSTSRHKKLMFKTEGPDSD
# Myc proto-oncogene protein (Homo sapiens), sequence (P01106 whole entry, looked up): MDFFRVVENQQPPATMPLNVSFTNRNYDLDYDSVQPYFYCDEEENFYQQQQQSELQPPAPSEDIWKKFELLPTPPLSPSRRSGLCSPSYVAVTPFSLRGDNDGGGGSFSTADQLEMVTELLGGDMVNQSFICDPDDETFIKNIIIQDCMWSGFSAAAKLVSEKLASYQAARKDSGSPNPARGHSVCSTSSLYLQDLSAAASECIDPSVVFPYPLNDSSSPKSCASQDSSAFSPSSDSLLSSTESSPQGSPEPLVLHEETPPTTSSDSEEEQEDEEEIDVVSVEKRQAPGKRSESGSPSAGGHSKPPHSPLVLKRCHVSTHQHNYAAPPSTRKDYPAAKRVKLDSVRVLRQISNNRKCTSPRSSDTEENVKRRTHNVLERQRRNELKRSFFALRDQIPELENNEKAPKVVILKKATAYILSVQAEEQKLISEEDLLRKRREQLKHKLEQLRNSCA
# Nuclear respiratory factor 1 (Homo sapiens), sequence (Q16656 whole entry, looked up): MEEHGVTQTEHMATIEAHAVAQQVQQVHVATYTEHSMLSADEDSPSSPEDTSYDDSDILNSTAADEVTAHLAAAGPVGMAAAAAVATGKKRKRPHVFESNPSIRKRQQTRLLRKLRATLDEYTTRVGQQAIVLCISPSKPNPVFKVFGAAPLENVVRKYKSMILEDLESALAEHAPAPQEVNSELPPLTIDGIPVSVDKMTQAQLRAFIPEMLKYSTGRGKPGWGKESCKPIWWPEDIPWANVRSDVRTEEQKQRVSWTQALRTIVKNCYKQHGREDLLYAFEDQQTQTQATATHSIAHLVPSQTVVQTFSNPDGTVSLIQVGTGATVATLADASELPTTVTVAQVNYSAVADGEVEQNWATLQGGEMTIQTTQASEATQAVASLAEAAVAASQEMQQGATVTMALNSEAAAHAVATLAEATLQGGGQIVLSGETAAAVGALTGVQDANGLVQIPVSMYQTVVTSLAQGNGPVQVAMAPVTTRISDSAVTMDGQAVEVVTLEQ
# Oxysterols receptor LXR-beta (Homo sapiens), sequence (P55055 whole entry, looked up, the tested form may be a part): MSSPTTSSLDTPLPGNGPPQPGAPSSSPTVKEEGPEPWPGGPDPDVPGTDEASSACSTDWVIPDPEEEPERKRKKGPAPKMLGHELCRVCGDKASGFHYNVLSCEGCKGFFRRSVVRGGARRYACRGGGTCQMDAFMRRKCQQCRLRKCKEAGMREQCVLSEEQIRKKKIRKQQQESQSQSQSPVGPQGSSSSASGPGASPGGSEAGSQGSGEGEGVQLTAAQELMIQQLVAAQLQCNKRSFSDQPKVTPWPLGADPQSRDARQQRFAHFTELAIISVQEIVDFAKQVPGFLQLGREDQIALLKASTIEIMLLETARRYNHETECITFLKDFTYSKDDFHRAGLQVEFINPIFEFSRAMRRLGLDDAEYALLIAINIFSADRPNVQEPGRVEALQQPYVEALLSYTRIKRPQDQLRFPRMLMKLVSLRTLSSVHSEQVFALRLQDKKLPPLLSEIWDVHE
# Transcriptional activator Myb (Homo sapiens), sequence (P10242 whole entry, looked up): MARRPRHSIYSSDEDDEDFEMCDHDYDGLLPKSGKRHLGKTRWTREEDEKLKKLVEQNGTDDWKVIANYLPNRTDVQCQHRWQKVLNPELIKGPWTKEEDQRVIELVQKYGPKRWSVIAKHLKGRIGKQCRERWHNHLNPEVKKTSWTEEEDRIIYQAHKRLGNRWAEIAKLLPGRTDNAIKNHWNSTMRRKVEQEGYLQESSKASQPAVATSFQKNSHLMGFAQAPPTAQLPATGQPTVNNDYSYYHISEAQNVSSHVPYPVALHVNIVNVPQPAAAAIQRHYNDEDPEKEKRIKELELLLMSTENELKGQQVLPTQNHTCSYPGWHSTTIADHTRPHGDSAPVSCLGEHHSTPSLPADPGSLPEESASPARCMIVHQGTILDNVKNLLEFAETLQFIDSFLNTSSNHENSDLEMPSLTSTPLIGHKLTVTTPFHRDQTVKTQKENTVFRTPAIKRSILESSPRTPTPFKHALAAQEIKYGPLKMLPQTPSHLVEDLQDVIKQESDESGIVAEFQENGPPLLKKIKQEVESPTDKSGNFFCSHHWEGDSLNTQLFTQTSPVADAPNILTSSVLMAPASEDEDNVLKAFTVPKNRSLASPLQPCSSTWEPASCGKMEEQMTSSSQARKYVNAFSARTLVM
# Oxysterols receptor LXR-alpha (Homo sapiens), sequence (Q13133 whole entry, looked up, the tested form may be a part): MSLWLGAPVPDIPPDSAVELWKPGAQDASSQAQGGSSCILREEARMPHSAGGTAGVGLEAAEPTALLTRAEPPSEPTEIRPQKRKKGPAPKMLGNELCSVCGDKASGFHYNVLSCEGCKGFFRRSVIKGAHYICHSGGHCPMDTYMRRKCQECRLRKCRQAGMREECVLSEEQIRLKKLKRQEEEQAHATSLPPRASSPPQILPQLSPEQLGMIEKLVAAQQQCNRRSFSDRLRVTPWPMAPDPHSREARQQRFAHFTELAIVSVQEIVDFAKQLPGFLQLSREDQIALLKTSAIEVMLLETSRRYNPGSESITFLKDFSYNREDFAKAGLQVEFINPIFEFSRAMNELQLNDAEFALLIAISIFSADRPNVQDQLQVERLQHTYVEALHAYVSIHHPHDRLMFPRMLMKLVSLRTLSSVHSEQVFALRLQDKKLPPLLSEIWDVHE
# Hepatocyte nuclear factor 4-alpha (Homo sapiens), sequence (P41235 whole entry, looked up, the tested form may be a part): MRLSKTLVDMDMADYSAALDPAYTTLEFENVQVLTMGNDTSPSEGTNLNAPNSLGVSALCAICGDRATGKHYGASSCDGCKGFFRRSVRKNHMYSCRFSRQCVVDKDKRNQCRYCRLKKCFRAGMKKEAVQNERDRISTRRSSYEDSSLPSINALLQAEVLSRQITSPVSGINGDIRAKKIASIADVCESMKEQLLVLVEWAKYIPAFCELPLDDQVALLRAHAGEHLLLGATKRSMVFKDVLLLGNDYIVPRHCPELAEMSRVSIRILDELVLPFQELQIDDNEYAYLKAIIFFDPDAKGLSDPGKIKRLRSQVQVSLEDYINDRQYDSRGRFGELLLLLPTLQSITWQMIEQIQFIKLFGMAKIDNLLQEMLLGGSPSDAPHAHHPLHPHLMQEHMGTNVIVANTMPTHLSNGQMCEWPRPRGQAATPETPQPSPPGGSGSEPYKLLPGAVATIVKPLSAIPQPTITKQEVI
structure (smiles),measurement,setting,value
OCCO,outcome,[1],inactive
same,outcome,[2],inactive
same,outcome,[3],inactive
same,outcome,[4],inactive
same,outcome,[5],inactive
same,outcome,[6],inactive
same,outcome,[7],inactive
same,outcome,[8],inactive
same,outcome,[9],inactive
same,outcome,[10],inactive
same,outcome,[11],inactive
same,outcome,[12],inactive
same,outcome,[13],inactive
same,outcome,[14],inactive
Cc1ccc(C(C)C)cc1,outcome,[15],inactive
same,outcome,[1],inactive
same,outcome,[16],inactive
same,outcome,[4],inactive
same,outcome,[5],inactive
same,outcome,[6],inactive
same,outcome,[7],inactive
same,outcome,[9],inactive
same,outcome,[10],inactive
same,outcome,[11],inactive
same,outcome,[17],inactive
same,outcome,[12],inactive
same,outcome,[13],inactive
same,outcome,[14],inactive
CC(C)(C)c1cc(/C=C2\SC(N)=NC2=O)cc(C(C)(C)C)c1O,outcome,[18],inactive
same,outcome,[16],inactive
same,outcome,[3],inactive
same,outcome,[4],inactive
same,outcome,[5],inactive
same,AC50,[6],18.4 µM (active)
same,outcome,[7],inactive
same,outcome,[8],inactive
same,AC50,[9],11.6 µM (active)
same,AC50,[10],16.2 µM (active)
same,AC50,[11],11 µM (active)
same,AC50,[12],31.6 µM (active)
same,AC50,[13],29.4 µM (active)
same,AC50,[14],30.4 µM (active)
c1ccc2ccccc2c1,outcome,[1],inactive
same,outcome,[16],inactive
same,outcome,[3],inactive
same,outcome,[19],inactive
same,outcome,[4],inactive
same,AC50,[5],100 µM (active)
same,outcome,[5],inactive
same,outcome,[6],inactive
same,outcome,[7],inactive
same,outcome,[8],inactive
same,outcome,[9],inactive
same,outcome,[10],inactive
same,outcome,[11],inactive
same,outcome,[17],inactive
same,outcome,[12],inactive
same,outcome,[13],inactive
same,outcome,[14],inactive
Clc1cc(Cl)c2c(c1)N=C1CCCCCN1C2,outcome,[18],inactive
same,outcome,[16],inactive
same,outcome,[4],inactive
same,outcome,[5],inactive
same,outcome,[6],inactive
same,outcome,[7],inactive
same,AC50,[8],72.4 µM (active)
same,AC50,[9],20.8 µM (active)
same,outcome,[10],inactive
same,AC50,[11],50 µM (active)
same,outcome,[17],inactive
same,outcome,[12],inactive
same,outcome,[13],inactive
same,outcome,[14],inactive
O=C(O)c1ccccc1C(=O)OCc1ccccc1,outcome,[20],inactive
same,outcome,[1],inactive
same,outcome,[16],inactive
same,outcome,[19],inactive
same,outcome,[4],inactive
same,outcome,[5],inactive
same,outcome,[6],inactive
same,outcome,[7],inactive
same,outcome,[8],inactive
same,outcome,[9],inactive
same,outcome,[10],inactive
same,outcome,[11],inactive
same,outcome,[12],inactive
same,outcome,[13],inactive
same,outcome,[14],inactive
CC(O)CC(C)(C)O (stereo not given),outcome,[18],inactive
same,outcome,[15],inactive
same,outcome,[2],inactive
same,outcome,[16],inactive
same,outcome,[3],inactive
same,outcome,[19],inactive
same,outcome,[4],inactive
same,outcome,[5],inactive
same,outcome,[6],inactive
same,outcome,[7],inactive
same,outcome,[8],inactive
same,outcome,[9],inactive
same,outcome,[10],inactive
same,outcome,[11],inactive
same,outcome,[12],inactive
same,outcome,[13],inactive
same,outcome,[14],inactive
CN(C[C@@H](CC[N+]12CCC(C3CCCCC3)(CC1)CC2)c1ccc(Cl)c(Cl)c1)C(=O)c1cc(C(F)(F)F)cc(C(F)(F)F)c1,outcome,[18],inactive
same,outcome,[16],inactive
same,AC50,[3],18.4 µM (active)
same,outcome,[4],inactive
same,outcome,[5],inactive
same,outcome,[6],inactive
same,outcome,[7],inactive
same,outcome,[8],inactive
same,outcome,[9],inactive
same,outcome,[10],inactive
same,outcome,[11],inactive
same,AC50,[17],23.5 µM (active)
same,AC50,[12],14.3 µM (active)
same,AC50,[13],31.9 µM (active)
same,AC50,[14],30.4 µM (active)

# From PubChem BioAssay (EPA / NIEHS)
